Results from the supplement of paper PMC11732987, “Enantioselective OTUD7B fragment discovery through chemoproteomics screening and high-throughput optimisation” (Communications Chemistry, 2025).

Tests used:
Experiment in all cases: log2 ratio of Biotin-Ahx-Ub-VS probe labelling (fragment/DMSO); higher = less target engagement (more negative = stronger competition), active = hit call of the paper (q ≤ 0.05, log2 ratio ≤ -1)
Conditions in all cases: compound concentration: 200 uM; treatment time: 3 h
[1] = biological target: T1, ALG13 (UniProt Q9NP73)
T1 sequence (whole entry): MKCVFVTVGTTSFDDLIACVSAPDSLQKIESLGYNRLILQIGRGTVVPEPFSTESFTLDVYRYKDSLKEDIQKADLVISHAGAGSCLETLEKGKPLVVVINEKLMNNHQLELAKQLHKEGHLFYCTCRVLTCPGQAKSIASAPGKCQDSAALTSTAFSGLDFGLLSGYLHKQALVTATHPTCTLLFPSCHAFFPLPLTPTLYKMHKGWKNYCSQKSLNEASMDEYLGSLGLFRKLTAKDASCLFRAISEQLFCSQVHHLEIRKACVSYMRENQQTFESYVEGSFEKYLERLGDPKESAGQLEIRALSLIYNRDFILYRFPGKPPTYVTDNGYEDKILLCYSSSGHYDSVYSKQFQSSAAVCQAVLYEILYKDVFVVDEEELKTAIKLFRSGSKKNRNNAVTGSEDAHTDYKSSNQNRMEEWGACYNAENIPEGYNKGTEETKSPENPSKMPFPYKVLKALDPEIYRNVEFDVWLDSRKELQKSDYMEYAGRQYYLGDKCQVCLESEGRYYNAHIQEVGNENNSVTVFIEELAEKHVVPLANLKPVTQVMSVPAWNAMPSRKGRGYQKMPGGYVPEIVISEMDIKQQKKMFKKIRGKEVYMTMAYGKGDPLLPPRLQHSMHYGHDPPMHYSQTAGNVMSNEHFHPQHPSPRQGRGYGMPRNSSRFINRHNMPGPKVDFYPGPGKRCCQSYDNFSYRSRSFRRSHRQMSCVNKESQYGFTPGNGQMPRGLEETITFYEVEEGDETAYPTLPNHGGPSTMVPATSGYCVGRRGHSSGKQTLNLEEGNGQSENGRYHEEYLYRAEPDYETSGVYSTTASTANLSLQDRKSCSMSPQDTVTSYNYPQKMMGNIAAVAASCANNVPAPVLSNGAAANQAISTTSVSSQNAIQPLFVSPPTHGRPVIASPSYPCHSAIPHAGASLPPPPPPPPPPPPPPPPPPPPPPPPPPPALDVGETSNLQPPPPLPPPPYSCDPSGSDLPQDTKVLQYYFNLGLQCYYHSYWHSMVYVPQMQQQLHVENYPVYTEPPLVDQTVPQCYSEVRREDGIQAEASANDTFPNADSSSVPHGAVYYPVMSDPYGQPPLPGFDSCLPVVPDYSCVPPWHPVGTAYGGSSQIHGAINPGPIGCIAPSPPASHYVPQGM
Procedure, shortened: (§1)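 HEK293T lysate (495 µg per sample, in Tris/CHAPS/IGEPAL buffer with protease inhibitors) was exposed in triplicate for 3 h to fragment at 200 µM or to vehicle, then to Biotin-Ahx-Ub-VS at 0.5 µM final for 1 h. Labelled DUBs were enriched on NeutrAvidin, digested with LysC and trypsin, and analysed by diaPASEF LC-MS/MS. Spectronaut label-free quantities were normalised to the global median, and values are average log2 ratios of fragment over vehicle from an unpaired t-test. Only proteins with ≥2 unique peptides were used.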

[2] = biological target: ATXN3 (UniProt P54252)
ATXN3, sequence (P54252 whole entry): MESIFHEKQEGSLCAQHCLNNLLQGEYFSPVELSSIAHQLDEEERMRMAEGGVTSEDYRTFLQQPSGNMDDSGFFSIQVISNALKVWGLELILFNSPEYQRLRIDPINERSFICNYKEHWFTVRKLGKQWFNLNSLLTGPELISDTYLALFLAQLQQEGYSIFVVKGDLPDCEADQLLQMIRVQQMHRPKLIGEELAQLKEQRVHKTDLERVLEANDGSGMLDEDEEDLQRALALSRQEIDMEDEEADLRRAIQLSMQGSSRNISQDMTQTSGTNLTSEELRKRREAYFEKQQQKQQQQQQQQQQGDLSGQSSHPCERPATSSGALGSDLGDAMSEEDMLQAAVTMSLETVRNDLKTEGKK
Procedure, shortened: as §1

[3] = biological target: T2, BAP1 (UniProt Q92560)
T2 sequence (whole entry): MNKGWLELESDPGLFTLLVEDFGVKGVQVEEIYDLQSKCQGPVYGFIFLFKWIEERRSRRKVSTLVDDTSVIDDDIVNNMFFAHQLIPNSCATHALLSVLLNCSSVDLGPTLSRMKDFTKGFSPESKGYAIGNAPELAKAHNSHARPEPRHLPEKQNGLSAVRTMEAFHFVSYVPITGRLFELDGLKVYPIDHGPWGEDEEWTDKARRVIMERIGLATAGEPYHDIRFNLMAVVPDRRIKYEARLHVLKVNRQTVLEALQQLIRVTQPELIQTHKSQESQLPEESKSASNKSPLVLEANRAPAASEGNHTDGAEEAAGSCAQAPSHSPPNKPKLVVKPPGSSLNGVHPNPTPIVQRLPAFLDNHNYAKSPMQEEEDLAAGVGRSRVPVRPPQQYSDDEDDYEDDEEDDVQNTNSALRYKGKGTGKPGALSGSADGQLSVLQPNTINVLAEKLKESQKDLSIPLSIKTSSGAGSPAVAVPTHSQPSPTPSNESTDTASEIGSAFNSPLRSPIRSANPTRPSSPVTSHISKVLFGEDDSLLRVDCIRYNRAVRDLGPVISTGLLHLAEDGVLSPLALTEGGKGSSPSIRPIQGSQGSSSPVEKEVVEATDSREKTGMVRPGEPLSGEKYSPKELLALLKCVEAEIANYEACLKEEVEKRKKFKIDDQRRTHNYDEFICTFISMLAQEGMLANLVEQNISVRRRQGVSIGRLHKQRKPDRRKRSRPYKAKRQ
Procedure, shortened: as §1

[4] = biological target: EIF3F (UniProt O00303)
EIF3F, sequence (O00303 whole entry): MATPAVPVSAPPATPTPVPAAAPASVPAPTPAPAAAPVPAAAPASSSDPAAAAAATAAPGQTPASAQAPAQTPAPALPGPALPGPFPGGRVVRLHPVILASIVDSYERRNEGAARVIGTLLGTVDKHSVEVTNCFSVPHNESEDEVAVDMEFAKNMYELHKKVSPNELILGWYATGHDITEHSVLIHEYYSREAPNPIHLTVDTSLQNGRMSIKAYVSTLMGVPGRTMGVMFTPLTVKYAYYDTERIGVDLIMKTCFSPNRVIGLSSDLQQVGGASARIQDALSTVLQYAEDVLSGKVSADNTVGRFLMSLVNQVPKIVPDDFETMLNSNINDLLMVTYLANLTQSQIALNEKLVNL
Procedure, shortened: as §1

[5] = biological target: EIF3H (UniProt O15372)
EIF3H, sequence (O15372 whole entry): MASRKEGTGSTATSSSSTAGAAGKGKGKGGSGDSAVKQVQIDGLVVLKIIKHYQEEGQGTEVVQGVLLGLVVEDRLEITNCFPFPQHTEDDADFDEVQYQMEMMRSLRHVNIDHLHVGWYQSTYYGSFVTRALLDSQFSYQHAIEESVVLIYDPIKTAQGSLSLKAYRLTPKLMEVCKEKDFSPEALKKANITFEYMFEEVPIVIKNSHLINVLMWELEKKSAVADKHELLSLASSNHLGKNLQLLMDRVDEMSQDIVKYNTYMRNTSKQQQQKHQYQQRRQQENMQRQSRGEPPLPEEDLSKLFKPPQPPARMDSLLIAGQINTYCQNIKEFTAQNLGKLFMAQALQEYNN
Procedure, shortened: as §1

[6] = biological target: T3, FAM105A (UniProt Q9NUU6)
T3 sequence (whole entry): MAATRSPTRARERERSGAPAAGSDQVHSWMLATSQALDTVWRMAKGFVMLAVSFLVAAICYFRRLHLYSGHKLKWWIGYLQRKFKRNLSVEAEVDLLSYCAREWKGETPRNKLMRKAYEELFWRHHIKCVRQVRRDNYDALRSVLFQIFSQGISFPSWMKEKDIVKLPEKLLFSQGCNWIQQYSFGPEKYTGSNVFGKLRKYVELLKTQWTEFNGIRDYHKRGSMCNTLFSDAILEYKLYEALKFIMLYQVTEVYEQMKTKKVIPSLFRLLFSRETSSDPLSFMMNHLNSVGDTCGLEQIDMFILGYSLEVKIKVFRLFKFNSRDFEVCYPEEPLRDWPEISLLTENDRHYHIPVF
Procedure, shortened: as §1

[7] = biological target: OTUB1 (UniProt Q96FW1)
OTUB1, sequence (Q96FW1 whole entry): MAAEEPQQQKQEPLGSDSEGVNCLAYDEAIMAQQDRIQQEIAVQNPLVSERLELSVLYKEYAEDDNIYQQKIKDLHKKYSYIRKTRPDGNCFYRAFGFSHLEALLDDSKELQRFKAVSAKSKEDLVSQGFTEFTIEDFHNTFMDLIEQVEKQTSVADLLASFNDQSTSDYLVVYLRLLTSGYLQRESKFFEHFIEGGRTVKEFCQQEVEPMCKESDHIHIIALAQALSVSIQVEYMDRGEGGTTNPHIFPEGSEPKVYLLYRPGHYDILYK
Procedure, shortened: as §1

[8] = biological target: T4, OTUD4 (UniProt Q01804)
T4 sequence (whole entry): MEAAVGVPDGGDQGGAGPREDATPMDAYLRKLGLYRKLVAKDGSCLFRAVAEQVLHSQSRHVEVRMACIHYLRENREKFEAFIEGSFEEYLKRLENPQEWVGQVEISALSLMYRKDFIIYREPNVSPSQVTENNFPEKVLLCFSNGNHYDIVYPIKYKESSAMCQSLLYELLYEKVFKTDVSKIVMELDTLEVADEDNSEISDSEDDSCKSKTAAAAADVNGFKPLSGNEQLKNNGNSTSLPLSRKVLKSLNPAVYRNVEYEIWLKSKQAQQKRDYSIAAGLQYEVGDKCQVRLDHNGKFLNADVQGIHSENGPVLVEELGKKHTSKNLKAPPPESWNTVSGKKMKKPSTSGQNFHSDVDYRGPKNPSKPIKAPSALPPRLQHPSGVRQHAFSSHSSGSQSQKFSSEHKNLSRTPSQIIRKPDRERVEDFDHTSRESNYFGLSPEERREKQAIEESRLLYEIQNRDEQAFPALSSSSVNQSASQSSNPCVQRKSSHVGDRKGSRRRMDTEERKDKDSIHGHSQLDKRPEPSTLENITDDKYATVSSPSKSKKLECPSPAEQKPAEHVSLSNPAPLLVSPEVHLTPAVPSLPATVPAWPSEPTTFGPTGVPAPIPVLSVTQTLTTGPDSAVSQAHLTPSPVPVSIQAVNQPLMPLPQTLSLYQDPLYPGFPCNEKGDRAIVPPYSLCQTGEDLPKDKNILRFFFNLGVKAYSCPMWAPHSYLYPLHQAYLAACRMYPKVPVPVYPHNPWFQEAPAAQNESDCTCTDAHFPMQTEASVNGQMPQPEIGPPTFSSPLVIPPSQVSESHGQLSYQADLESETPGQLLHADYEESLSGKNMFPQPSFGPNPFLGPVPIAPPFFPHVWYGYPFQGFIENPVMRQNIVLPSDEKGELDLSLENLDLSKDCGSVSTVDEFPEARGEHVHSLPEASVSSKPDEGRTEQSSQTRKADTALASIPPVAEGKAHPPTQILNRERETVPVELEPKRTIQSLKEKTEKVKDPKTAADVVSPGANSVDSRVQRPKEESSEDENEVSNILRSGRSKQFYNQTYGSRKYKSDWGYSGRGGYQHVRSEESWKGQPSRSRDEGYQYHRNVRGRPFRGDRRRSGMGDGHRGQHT
Procedure, shortened: as §1

[9] = biological target: T5, OTUD5 (UniProt Q96G74)
T5 sequence (whole entry): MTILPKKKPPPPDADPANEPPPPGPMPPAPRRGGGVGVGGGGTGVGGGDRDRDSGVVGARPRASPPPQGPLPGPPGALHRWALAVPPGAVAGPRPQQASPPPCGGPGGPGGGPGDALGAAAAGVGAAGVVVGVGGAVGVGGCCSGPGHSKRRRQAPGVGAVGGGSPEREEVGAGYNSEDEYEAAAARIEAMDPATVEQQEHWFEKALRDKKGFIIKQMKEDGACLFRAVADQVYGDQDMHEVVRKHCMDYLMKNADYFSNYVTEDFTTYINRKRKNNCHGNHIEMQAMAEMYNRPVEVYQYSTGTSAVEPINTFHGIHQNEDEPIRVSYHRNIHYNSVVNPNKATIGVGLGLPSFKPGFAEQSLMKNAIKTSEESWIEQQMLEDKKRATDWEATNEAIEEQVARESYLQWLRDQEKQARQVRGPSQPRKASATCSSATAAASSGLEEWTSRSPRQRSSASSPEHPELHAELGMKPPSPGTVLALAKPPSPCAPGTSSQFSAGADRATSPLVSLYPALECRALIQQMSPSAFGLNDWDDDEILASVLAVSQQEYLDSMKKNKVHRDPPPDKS
Procedure, shortened: as §1

Measured: log2 ratio of Biotin-Ahx-Ub-VS probe labelling

CN(CCC(O)c1ccc(Br)cc1)C(=O)CCl (centres undefined)
inactive: [1] -0.222 | [2] -0.473 | [4] -0.372 | [5] 0.178 | [6] 0.138 | [7] -0.231 | [8] -0.192 | [9] -0.354
active: [3] -2.04
